For this assay, the system named is HepG2. As to the kind of experiment: GSK_TCMDC: Percent inhibition of human HepG2 cell line. Test compounds present at 10uM. In kind it is functional.
Take `CN1CCN(CCCN(Cc2csc(-c3ccc(CNCc4ccccc4)cc3)n2)C(=O)Nc2cccc(Cl)c2)CC1.O=C(O)C(F)(F)F`: the Inhibition is listed as 32%.

With `COc1ccccc1NC(=O)Nc1cccc(-c2cccc(-c3nc4cccc(C)c4[nH]3)c2)c1`, the Inhibition was found to be 11%.

On to `COc1ccccc1-c1ccc(CNC(=O)C(CN2CCN(C)CC2)c2ccccc2)cc1` (stereo not given), for which the Inhibition turned out to be 3%.

As for `O=C(O)C(F)(F)F.c1cc(CNC2CCCC2)cc(-c2ccc(CNc3ccc4ncccc4c3)cc2)c1`, the Inhibition came out at 32%.

`COc1cc(CC2c3cc(O)c(Cl)cc3CCN2C)c(OC)cc1C.Cl` (stereo not given): the Inhibition was 10%.

In turn, `CCOC(=O)c1ccc(NC(=O)Nc2ccc(-c3ccc(-c4nc5cc(C(F)(F)F)ccc5[nH]4)cc3)cc2)cc1` showed an Inhibition of 20%.

The compound `CC1=C(C(=O)Nc2cc3cn[nH]c3cc2F)C(c2ccc(Cl)c(NS(C)(=O)=O)c2)CC(=O)N1` (stereo not given) showed an Inhibition of 2%.

Consider `CCOc1ccc(Br)cc1/C=C/C(=O)Nc1ccc2c(c1)CCCN(C)C2.O=C(O)C(F)(F)F`, for which the Inhibition worked out at 40%.

`CCC(Nc1noc(-c2c(-c3ccccc3)noc2C)n1)c1ccccc1` (stereo not given) came in with an Inhibition of 4%.

In the case of `C#CCOc1ccccc1CN1CCC(N2CCc3cc(NC(=O)c4cc(C)on4)ccc32)C1` (stereo not given), the Inhibition was 16%.

The values are drawn from ChEMBL document CHEMBL1157539, “Thousands of chemical starting points for antimalarial lead identification” (Nature, 2010).
